# The full ranking holds about 33,000 sequences; the median of “E-score (-0.5 to 0.5)” is about -0.056, and the highest 2% start at about 0.38. What follows is part of a selection rich in the highest values, with near analogues and random picks from the rest.
# Target: Stb4 (UniProt P50104)
# Assay: PBM E-score (8-mer binding enrichment) (E-score (-0.5 to 0.5)); higher = stronger / more preferred TF binding
# Settings: protein concentration: 200 nM; construct: GST-DNA-binding domain
# Description: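 Universal 'all 10-mer' protein binding microarrays (Agilent AMADID 015681) probed with GST-tagged S. cerevisiae TFs (full-length or DBD) made by in vitro transcription/translation (PURExpress), about 100-200 nM. Bound TF was detected with fluorescent anti-GST. Each ungapped 8-mer (which stands for itself and its reverse complement) is scored by the PBM enrichment score (E-score), a modified Wilcoxon-Mann-Whitney statistic from -0.5 to +0.5, computed with the Universal PBM Analysis Suite. Scale: above 0.35 generally sequence-specific binding.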
# Chain of UniProt P50104 (P50104 whole entry): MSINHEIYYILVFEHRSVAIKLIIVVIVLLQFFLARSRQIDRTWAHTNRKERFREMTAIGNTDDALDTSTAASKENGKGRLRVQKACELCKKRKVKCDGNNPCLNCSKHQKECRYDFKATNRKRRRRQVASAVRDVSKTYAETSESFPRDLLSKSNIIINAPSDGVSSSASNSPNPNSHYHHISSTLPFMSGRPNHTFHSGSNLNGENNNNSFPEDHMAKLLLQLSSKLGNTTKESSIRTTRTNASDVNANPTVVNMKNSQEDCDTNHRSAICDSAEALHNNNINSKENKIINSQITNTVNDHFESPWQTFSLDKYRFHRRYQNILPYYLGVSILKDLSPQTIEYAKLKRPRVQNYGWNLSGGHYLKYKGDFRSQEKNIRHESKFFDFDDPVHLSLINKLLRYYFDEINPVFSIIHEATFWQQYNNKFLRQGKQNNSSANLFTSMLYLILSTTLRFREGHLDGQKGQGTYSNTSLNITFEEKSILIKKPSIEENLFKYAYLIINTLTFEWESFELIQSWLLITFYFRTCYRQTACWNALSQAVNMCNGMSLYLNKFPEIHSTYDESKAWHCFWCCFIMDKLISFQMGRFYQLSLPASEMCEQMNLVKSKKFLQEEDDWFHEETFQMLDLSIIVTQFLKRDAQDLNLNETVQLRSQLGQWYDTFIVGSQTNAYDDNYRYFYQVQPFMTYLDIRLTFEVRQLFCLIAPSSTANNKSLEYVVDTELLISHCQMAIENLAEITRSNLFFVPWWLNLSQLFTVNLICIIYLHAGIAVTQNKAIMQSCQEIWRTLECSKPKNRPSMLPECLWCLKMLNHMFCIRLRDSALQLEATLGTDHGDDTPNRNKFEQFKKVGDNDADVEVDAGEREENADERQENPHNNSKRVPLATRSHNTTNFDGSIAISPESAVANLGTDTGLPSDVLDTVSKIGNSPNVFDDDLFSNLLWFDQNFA
row,Sequence,PBM E-score
1,ATCAACAC,-0.101
2,ATCCGAGC,0.478
3,CGGAATTA,0.401
4,TAGATGCA,-0.222
5,ACCTTCCC,0.0875
6,CGTTCCAG,-0.0906
7,TGTCCGAA,0.35
8,GTCGAGAC,0.0445
9,ATGCGGGG,0.0133
10,ATCTATTA,0.0372
11,AAATCCGA,0.396
12,CCCGGGTA,0.407
13,GATCGGCA,0.349
14,AGTTCCGG,0.419
15,CTGCAAAG,-0.28
16,AGAAGGAA,0.0573
17,ATTTTCCC,0.0682
18,TATCCCCA,-0.185
19,CCGGTCCG,0.389
20,GCCCGGGA,0.308
21,AGAGGGAT,-0.271
22,GACCCAAC,-0.116
23,CACCCAGG,-0.115
24,CCCGTCGA,0.102
25,GCCGGGAC,0.28
26,CGACATTA,0.187

row,Sequence,PBM E-score
1,CCGGTATA,0.214
2,GAGTCAAC,0.0604
3,AATGCCGT,0.277
4,AAGCCATG,-0.117
5,TCAGAAGA,-0.217
6,GGAACCGA,0.343
7,ATTATCCC,0.0679
8,CACGAATA,-0.22
9,GTATCGAA,-0.0419
10,GAGTCGGC,0.223
11,AGTTCCTG,-0.14
12,ATATTCCC,0.32
13,GATTCCGA,0.444
14,CCCTACAA,-0.218
15,AAAGCAAG,0.149
16,AGCGCTCG,-0.0312
17,GTCTAGAC,-0.342
18,CCGATCCG,0.445
19,AACGACTA,-0.151
20,GCGAGGCA,0.0697
21,CTCGGAGC,0.395
22,CCCGGAGA,0.318
23,GGCACAAA,0.104
24,CTCGGCGA,0.397
25,ATCCACGG,0.109
26,CTTTCCGC,0.324

row,Sequence,PBM E-score
1,AAGAGGCA,-0.186
2,GCGCTGAC,-0.0933
3,ATAGCCTC,-0.00394
4,ATACGAGC,-0.141
5,CCCGAGAG,0.385
6,GTTCGGAA,0.474
7,AAGCCGGA,0.355
8,ACCGAGAA,0.311
9,TCGGAACA,0.479
10,CTAGTCCA,-0.153
11,TGAAACAA,-0.124
12,CGCCCGAG,0.328
13,ATATCCCG,0.306
14,GGGATACC,0.184
15,ACCTCTAC,-0.0322
16,GTCAGACA,-0.0277
17,GCCCAGGA,-0.0894
18,ACCGGAAG,0.388
19,ATGACGAC,0.0312
20,ACTCTCGA,-0.214
21,GCCCTGCC,0.0895
22,TACCCGTA,0.31
23,CCCAATGC,-0.17
24,CCTATCCA,-0.196
25,CCCTCGTC,0.0826
26,GACGAGAA,-0.169

row,Sequence,PBM E-score
1,GCGATCTA,-0.0238
2,AGGAAACG,-0.164
3,GAGCAGGC,-0.135
4,AGCCGAGG,0.437
5,CCTTCTAA,-0.338
6,CAGAACTA,-0.0215
7,GTTTCGGA,0.43
8,CACGGAAC,0.352
9,AATTTCCT,-0.0502
10,CCTATATA,-0.103
11,CTCGCCGC,0.0149
12,CACGAGCA,-0.18
13,AATACCCG,0.431
14,GAGCCGCA,0.0237
15,CCTAGGGC,-0.153
16,AGTTCCCG,0.396
17,GATTGACC,0.0279
18,TCCGACCA,0.388
19,ACTTCCGC,0.379
20,ACGAATTC,-0.192
21,CACAGTGG,-0.0386
22,AGGATGAA,-0.0759
23,AAGATCCG,0.41
24,CTCCTCGA,-0.284
25,ACATTTCC,0.141
26,TACGAGGA,-0.193

row,Sequence,PBM E-score
1,CGTGCTTA,-0.0565
2,GATCCGCC,0.273
3,CACCGAGG,0.308
4,CCACTCCA,-0.146
5,AATTCGTA,0.0882
6,GCGAACAA,-0.0836
7,ACCCGATG,0.399
8,GATGCCAC,-0.0531
9,ACCGAACA,0.313
10,ACGAGGGC,-0.0578
11,AACTTGGG,0.0814
12,AGAAGTGC,-0.122
13,GCTAGACC,-0.0645
14,CAGATCCC,0.00572
15,AGATCGGG,0.28
16,CCGTCGTA,-0.0259
17,TCCGAGGA,0.453
18,GATTCGGC,0.393
19,GGTAGACC,0.143
20,CATCGGAG,0.204
21,AACCACAG,-0.177
22,ACGGAAGA,0.349
23,GTTGGAAA,0.0285
24,CCGAACGG,0.413
25,CCGGGCCC,0.303
26,AGAGCCGG,0.24

row,Sequence,PBM E-score
1,TACCCGAA,0.476
2,ATCGGTTA,0.368
3,ATCTTCGA,-0.171
4,AAATCCGG,0.332
5,ACGGTGTC,0.0812
6,ATGTTCCA,-0.0991
7,ATTTCGCA,0.0506
8,CGTCCCAA,-0.155
9,GGCGTCAC,-0.0997
10,CCGAGTTA,0.34
11,ACAGCCAA,-0.135
12,ATGTGCAG,-0.166
13,CCCGCAGG,0.115
14,AATCGGAC,0.133
15,CACGGATG,0.338
16,CGTCCGGC,0.253
17,CGTCCGAA,0.336
18,CTCTCGTC,-0.0633
19,GCATCTCA,-0.222
20,AATGCGAA,0.0466
21,AACTCCGA,0.412
22,ATCTCGCC,0.0501
23,ACTCCGGC,0.281
24,ACATATAA,-0.0928
25,CGTTCCGA,0.451
26,ACGAAAAG,-0.23

row,Sequence,PBM E-score
1,AGTCTTCG,-0.008
2,TCGCCGAA,0.32
3,CAGGCTCG,0.08
4,CCGACGGA,0.404
5,CCGGCCGA,0.356
6,GTAGCAAA,-0.0766
7,CAGTTCGG,0.409
8,TCCGGACA,0.322
9,ACCCGCGT,0.188
10,CTCAAACC,-0.0373
11,ACTCCAGC,-0.253
12,GATCCAAA,-0.0151
13,CTACGCCA,-0.271
14,GCCGAACA,0.393
15,GGCGAGAC,-0.245
16,CCGGAAGA,0.389
17,AATTCGGA,0.447
18,CATTCGTC,-0.0104
19,CTATTGCA,-0.0693
20,CCGAAAAG,0.384

# From the supplement of paper PMC3334620
